The record followed here is paper PMC7862700, “An all-to-all approach to the identification of sequence-specific readers for epigenetic DNA modifications on cytosine”.

Holding throughout (assay): DAPPL (digital affinity profiling via proximity ligation, sequencing); 10 mM Tris-HCl pH 7.5, 50 mM NaCl, 1 mM DTT, 4% glycerol, room temperature, 30 min; GST-TFs on glutathione beads, 16-mer random dsDNA library, 0.1% formaldehyde crosslink after washing; high values mean tight binding
One assay concerns the target T1, FEV (Homo sapiens, UniProt Q99581 1-238).
T1 sequence: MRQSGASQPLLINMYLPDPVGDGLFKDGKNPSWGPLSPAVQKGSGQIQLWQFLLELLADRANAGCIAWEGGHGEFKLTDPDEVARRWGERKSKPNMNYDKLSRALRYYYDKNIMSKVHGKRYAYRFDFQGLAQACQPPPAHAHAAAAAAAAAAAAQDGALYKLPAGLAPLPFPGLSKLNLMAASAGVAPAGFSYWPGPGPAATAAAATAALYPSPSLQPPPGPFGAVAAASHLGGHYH
The following applies: protein: recombinant; tags: N-terminal GST; dsDNA, one strand shown. The method in brief:
(§1)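 Binding signal is each hexamer's read frequency for a factor divided by its frequency in the tag-only sample. The factors were GST-fused human transcription factors from yeast, captured on glutathione beads, DNA-barcoded and pooled with that sample. Pools were incubated with 200 nmole of a random double-stranded 16-mer DNA library in Tris/NaCl/DTT/glycerol buffer at room temperature for 30 min, then washed, crosslinked with 0.1% formaldehyde, proximity-ligated with BsaI/T4 ligase (1 h, 37 °C), PCR-amplified and sequenced on an Illumina NextSeq500.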

A further assay addresses ETV5 (Homo sapiens, UniProt P41161 1-510). The following applies: protein: recombinant; tags: N-terminal GST; dsDNA, one strand shown. The method in brief:
as §1

In another assay the target is HSF1 (Homo sapiens, UniProt Q00613 1-529). The following applies: protein: recombinant; tags: N-terminal GST; chain copies: 3; dsDNA, one strand shown. In outline:
as §1

In a further assay the target is T2, SPIC (Homo sapiens, UniProt Q8N5J4 1-248).
T2 sequence: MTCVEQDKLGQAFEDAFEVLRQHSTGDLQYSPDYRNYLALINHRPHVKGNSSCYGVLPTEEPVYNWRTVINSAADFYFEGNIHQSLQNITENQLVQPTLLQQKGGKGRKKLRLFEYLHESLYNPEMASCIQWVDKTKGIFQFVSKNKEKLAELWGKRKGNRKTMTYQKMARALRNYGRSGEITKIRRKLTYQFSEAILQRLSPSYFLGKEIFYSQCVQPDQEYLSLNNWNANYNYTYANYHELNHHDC
The settings on record: protein: recombinant; tags: N-terminal GST; dsDNA, one strand shown. The method in brief: as §1

Another assay addresses ELF4 (Homo sapiens, UniProt Q99607 1-663). The settings on record: protein: recombinant; tags: N-terminal GST; dsDNA, one strand shown. In outline:
as §1

For the next assay, the target named is T3, ELK4 (Homo sapiens, UniProt P28324-2 1-405).
T3 sequence: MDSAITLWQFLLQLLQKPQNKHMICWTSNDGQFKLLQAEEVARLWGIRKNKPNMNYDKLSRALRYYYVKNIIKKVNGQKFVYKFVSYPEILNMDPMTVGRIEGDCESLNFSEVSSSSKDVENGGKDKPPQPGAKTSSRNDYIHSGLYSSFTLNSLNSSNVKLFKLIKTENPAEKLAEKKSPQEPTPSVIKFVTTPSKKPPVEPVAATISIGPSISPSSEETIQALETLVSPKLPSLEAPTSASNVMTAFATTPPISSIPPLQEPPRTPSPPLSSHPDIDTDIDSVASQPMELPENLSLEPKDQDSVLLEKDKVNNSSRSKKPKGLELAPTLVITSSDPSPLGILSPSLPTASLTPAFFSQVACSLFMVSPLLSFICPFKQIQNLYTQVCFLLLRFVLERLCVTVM
The following applies: protein: recombinant; tags: N-terminal GST; dsDNA, one strand shown. The method in brief: as §1

A further assay concerns the target T4, ETV2 (Homo sapiens, UniProt O00321 1-342).
T4 sequence: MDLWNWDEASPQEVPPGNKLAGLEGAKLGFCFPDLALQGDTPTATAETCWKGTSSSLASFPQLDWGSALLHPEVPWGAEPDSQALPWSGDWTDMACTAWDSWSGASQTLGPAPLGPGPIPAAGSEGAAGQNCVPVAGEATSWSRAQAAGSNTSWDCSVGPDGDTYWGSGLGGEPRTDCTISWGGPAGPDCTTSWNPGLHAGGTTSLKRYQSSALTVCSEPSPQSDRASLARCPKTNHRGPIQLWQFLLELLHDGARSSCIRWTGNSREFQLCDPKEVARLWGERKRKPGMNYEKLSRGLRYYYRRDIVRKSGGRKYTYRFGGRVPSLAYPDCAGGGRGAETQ
The settings on record: protein: recombinant; tags: N-terminal GST; dsDNA, one strand shown. The method in brief: as §1

The next assay deals with T5, ELF3 (Homo sapiens, UniProt P78545 1-371).
T5 sequence: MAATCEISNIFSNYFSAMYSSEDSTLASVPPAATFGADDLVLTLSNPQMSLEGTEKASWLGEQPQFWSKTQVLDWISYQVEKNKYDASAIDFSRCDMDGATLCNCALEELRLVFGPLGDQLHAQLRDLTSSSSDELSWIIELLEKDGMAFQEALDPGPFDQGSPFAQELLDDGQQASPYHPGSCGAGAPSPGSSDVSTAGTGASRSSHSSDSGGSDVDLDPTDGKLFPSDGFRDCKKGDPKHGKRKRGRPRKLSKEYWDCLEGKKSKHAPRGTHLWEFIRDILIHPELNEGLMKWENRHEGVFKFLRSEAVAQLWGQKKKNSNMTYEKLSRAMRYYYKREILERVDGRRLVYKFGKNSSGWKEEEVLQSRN
The settings on record: protein: recombinant; tags: N-terminal GST; dsDNA, one strand shown. The method in brief:
as §1

In another assay the target is CRX (Homo sapiens, UniProt O43186 1-299). The following applies: protein: recombinant; tags: N-terminal GST; dsDNA, one strand shown. The method in brief: as §1
Chain of CRX (O43186 whole entry): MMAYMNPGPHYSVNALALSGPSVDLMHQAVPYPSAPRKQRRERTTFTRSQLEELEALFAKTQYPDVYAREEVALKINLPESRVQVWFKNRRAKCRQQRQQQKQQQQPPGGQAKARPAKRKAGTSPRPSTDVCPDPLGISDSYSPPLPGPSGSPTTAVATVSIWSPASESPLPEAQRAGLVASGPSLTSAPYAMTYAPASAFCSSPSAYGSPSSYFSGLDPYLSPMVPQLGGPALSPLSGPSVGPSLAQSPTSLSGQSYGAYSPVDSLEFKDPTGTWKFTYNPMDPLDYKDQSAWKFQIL
A further assay concerns the target ETV1 (Homo sapiens, UniProt P50549 1-477). The settings on record: protein: recombinant; tags: N-terminal GST; dsDNA, one strand shown. In outline: as §1
In a further assay the target is T6, ERF (Homo sapiens, UniProt P50548 1-548).
T6 sequence: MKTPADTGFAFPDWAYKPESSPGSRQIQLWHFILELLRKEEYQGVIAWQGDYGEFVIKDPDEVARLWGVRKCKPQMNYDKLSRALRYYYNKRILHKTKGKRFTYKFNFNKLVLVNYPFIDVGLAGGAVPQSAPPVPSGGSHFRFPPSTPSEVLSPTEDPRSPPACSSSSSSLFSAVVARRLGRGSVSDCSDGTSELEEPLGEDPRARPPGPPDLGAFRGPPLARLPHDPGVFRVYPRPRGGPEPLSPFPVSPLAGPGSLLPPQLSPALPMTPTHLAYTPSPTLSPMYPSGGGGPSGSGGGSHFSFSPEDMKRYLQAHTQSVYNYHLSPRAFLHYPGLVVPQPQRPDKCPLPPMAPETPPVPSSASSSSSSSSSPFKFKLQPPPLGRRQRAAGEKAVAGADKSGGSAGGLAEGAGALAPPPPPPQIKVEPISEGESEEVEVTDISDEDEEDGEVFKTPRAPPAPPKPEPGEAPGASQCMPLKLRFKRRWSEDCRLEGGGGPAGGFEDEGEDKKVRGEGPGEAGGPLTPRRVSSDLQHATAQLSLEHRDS
The following applies: protein: recombinant; tags: N-terminal GST; dsDNA, one strand shown. In outline: as §1

Another assay concerns the target T7, ETV3L (Homo sapiens, UniProt Q6ZN32 1-361).
T7 sequence: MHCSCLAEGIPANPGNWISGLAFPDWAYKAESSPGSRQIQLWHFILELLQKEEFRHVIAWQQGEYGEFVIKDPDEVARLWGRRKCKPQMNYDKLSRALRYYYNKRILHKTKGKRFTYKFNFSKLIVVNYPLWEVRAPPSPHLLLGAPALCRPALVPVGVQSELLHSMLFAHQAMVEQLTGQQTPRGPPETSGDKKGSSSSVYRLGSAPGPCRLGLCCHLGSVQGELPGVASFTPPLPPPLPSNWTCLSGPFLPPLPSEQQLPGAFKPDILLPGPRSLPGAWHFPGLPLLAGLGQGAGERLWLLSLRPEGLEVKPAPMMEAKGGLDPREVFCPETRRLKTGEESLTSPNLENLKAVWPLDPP
The settings on record: protein: recombinant; tags: N-terminal GST; dsDNA, one strand shown. In outline: as §1

A further assay concerns the target T8, ETS2 (Homo sapiens, UniProt P15036 1-469).
T8 sequence: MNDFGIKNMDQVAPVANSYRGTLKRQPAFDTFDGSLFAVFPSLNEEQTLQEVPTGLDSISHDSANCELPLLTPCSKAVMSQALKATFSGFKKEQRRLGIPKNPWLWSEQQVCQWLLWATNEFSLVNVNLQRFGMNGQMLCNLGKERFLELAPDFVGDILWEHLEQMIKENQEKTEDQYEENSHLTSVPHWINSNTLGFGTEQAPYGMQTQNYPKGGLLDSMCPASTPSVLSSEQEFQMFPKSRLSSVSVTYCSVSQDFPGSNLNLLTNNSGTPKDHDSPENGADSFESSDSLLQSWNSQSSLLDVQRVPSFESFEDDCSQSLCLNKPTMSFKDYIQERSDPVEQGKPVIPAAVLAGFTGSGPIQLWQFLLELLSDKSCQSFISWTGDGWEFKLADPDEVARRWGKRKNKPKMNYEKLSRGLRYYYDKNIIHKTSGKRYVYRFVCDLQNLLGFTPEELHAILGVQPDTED
The following applies: protein: recombinant; tags: N-terminal GST; dsDNA, one strand shown. In outline:
as §1

Another assay deals with T9, SPDEF (Homo sapiens, UniProt O95238 1-335).
T9 sequence: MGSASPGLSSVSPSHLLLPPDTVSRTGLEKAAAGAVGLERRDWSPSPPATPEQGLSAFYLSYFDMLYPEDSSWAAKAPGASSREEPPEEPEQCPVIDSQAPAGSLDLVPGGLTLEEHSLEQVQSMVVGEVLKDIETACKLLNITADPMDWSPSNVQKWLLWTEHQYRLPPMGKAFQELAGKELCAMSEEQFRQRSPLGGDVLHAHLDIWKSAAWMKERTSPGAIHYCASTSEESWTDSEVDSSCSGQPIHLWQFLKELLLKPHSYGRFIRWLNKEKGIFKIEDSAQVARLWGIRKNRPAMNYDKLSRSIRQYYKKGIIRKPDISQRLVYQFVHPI
The settings on record: protein: recombinant; tags: N-terminal GST; dsDNA, one strand shown. In outline: as §1

In another assay the target is T10, ETV7 (Homo sapiens, UniProt Q9Y603 1-341).
T10 sequence: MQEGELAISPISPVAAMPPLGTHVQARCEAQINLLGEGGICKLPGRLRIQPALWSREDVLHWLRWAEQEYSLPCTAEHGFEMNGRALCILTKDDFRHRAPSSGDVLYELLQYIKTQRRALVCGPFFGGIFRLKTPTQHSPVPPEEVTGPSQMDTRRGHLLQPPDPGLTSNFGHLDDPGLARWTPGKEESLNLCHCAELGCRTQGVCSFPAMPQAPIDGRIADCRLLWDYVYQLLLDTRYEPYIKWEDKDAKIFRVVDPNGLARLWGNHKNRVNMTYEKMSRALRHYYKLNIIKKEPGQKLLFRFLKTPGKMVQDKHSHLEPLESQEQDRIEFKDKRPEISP
The following applies: protein: recombinant; tags: N-terminal GST; dsDNA, one strand shown. The method in brief: as §1

For another assay, the target named is T11, ELF5 (Homo sapiens, UniProt Q9UKW6-2 1-255).
T11 sequence: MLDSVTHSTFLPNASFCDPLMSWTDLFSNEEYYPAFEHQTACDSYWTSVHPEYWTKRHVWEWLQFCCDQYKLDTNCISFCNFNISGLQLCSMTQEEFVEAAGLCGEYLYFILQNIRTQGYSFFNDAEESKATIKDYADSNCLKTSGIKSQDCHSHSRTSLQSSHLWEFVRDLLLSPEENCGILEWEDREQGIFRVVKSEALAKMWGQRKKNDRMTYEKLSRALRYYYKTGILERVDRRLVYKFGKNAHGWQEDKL
The settings on record: protein: recombinant; tags: N-terminal GST; dsDNA, one strand shown. In outline: as §1

For another assay, the target named is T12, ETV3 (Homo sapiens, UniProt P41162-2 1-143).
T12 sequence: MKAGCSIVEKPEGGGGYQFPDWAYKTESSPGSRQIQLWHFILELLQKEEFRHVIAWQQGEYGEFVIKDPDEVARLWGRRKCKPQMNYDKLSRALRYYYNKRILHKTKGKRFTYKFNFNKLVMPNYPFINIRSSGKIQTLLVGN
The settings on record: protein: recombinant; tags: N-terminal GST; dsDNA, one strand shown. The method in brief:
as §1

A further assay addresses ETV6 (Homo sapiens, UniProt P41212 1-452). The following applies: protein: recombinant; tags: N-terminal GST; dsDNA, one strand shown. The method in brief: as §1

Chain of ETV5 (P41161 whole entry): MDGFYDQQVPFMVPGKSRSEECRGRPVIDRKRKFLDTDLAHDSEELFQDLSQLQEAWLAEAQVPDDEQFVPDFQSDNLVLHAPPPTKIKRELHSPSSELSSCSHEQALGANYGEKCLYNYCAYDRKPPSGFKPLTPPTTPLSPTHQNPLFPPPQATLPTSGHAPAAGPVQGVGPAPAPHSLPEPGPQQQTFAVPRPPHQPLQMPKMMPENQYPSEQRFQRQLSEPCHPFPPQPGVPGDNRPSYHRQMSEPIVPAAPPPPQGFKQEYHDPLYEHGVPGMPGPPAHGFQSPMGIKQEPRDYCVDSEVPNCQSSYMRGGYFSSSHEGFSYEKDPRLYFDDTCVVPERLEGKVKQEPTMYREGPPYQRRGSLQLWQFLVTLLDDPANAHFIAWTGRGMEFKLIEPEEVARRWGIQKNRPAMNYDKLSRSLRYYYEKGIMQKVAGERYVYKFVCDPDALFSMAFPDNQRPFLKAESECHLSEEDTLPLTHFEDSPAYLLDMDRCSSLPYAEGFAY
Chain of ELF4 (Q99607 whole entry): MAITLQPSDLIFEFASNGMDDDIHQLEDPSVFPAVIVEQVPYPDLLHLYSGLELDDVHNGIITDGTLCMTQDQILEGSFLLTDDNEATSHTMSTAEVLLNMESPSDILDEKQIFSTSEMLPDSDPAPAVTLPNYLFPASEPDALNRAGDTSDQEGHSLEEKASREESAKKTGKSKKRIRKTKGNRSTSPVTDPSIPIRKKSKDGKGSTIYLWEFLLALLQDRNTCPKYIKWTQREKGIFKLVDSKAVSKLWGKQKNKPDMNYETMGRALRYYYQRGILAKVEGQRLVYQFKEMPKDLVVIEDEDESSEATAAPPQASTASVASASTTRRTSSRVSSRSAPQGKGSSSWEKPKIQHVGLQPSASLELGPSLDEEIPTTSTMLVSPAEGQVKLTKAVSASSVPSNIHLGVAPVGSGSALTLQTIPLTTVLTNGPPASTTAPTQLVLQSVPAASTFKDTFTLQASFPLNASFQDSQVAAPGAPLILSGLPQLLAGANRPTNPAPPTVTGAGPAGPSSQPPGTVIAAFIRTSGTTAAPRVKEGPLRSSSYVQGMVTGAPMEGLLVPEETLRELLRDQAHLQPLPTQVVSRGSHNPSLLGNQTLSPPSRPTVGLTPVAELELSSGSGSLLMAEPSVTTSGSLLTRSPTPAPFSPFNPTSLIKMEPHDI
Chain of ETV1 (P50549 whole entry): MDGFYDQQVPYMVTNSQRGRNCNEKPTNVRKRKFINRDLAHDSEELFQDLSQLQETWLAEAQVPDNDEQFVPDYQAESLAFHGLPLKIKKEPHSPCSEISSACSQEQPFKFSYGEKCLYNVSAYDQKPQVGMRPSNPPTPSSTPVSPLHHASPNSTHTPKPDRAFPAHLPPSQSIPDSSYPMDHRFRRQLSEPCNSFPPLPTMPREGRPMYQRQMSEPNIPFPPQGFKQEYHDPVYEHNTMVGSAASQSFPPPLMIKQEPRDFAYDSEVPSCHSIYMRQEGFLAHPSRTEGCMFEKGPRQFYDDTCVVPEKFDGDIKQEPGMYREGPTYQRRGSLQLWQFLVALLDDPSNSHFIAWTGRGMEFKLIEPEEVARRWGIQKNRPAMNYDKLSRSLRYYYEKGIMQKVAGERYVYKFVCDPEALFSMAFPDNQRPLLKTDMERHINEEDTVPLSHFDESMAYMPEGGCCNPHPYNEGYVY
Chain of ETV6 (P41212 whole entry): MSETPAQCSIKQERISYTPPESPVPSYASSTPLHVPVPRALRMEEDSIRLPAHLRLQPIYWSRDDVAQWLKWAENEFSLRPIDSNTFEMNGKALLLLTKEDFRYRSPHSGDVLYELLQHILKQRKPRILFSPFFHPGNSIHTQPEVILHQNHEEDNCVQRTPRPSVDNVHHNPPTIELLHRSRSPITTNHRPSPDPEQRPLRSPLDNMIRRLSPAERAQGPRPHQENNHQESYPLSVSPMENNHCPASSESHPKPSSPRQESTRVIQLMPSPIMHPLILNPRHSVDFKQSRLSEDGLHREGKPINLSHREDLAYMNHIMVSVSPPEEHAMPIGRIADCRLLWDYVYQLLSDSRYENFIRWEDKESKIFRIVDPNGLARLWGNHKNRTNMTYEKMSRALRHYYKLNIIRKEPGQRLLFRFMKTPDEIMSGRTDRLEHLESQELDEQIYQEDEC
Chain of HSF1 (Q00613 whole entry): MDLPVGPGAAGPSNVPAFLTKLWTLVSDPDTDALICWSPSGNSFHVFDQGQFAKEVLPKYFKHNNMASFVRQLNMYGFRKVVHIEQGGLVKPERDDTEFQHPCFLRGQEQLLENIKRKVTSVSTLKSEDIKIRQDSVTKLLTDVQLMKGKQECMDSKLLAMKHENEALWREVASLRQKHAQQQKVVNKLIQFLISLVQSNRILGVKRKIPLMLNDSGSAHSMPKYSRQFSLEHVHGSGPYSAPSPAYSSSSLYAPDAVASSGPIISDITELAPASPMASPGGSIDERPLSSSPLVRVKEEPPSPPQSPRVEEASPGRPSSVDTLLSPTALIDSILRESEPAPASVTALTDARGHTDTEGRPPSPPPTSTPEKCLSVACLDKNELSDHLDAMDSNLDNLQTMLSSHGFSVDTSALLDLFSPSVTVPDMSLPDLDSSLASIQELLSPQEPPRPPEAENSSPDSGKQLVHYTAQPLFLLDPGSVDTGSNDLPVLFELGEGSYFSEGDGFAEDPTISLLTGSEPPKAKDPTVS

TAGCTA: the binding signal with FEV was 1.22 fold enrichment (6-mer frequency, TF over GST control); with ETV5, 1.24 fold enrichment (6-mer frequency, TF over GST control); with HSF1, 1.47 fold enrichment (6-mer frequency, TF over GST control); in the assay with SPIC, 1.22 fold enrichment (6-mer frequency, TF over GST control); in the assay with ELF4, 1.28 fold enrichment (6-mer frequency, TF over GST control); in the assay with ELK4 it was 1.3 fold enrichment (6-mer frequency, TF over GST control). The binding signal with ETV2 is 1.27 fold enrichment (6-mer frequency, TF over GST control); in the assay with ELF3 it was 1.17 fold enrichment (6-mer frequency, TF over GST control); in the assay with CRX, 1.58 fold enrichment (6-mer frequency, TF over GST control); with ETV1, 1.27 fold enrichment (6-mer frequency, TF over GST control); with ERF it was 1.23 fold enrichment (6-mer frequency, TF over GST control); with ETV3L it was 1.24 fold enrichment (6-mer frequency, TF over GST control). Besides, the binding signal in the assay with ETS2 was 1.28 fold enrichment (6-mer frequency, TF over GST control); with SPDEF it was 1.08 fold enrichment (6-mer frequency, TF over GST control); with ETV7, 1.31 fold enrichment (6-mer frequency, TF over GST control); with ELF5, 1.16 fold enrichment (6-mer frequency, TF over GST control); in the assay with ETV3, 1.18 fold enrichment (6-mer frequency, TF over GST control); in the assay with ETV6, 1.28 fold enrichment (6-mer frequency, TF over GST control).
